# Article PMC11006913
# Target: HOXB9 (Homo sapiens, UniProt P17482 171-250, T197M)
# Experiment: PBM; 200 nM protein, PBS
# Conditions: dsDNA, one strand shown
# HOXB9 (Homo sapiens, UniProt P17482 171-250, T197M), sequence (P17482 171-250 T197M): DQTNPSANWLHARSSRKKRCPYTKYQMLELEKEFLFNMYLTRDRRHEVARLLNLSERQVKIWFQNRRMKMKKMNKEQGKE
row,Sequence,binding signal
1,GGTTCGGA,"8.66 upbm affinity estimate (log intensity, higher = more binding, comparable within an allelic series)"
2,GTGGCGGA,"8.44 upbm affinity estimate (log intensity, higher = more binding, comparable within an allelic series)"
3,CCACGCCG,"8.48 upbm affinity estimate (log intensity, higher = more binding, comparable within an allelic series)"
4,GCCGGGCC,"8.36 upbm affinity estimate (log intensity, higher = more binding, comparable within an allelic series)"
5,CCAGACCG,"8.54 upbm affinity estimate (log intensity, higher = more binding, comparable within an allelic series)"
6,CGTGGACC,"8.66 upbm affinity estimate (log intensity, higher = more binding, comparable within an allelic series)"
7,CCCCGGAC,"8.48 upbm affinity estimate (log intensity, higher = more binding, comparable within an allelic series)"
8,CAGATCGG,"8.72 upbm affinity estimate (log intensity, higher = more binding, comparable within an allelic series)"
9,CCCCTCGA,"8.73 upbm affinity estimate (log intensity, higher = more binding, comparable within an allelic series)"
10,ACCGGCCA,"8.45 upbm affinity estimate (log intensity, higher = more binding, comparable within an allelic series)"
11,CCGATCGG,"8.51 upbm affinity estimate (log intensity, higher = more binding, comparable within an allelic series)"
12,ATAAATGA,"9.72 upbm affinity estimate (log intensity, higher = more binding, comparable within an allelic series)"
13,AGGGCGTG,"8.57 upbm affinity estimate (log intensity, higher = more binding, comparable within an allelic series)"
14,AGACGCGG,"8.63 upbm affinity estimate (log intensity, higher = more binding, comparable within an allelic series)"
15,AGCGCGCC,"8.57 upbm affinity estimate (log intensity, higher = more binding, comparable within an allelic series)"
16,CCTGCGGC,"8.26 upbm affinity estimate (log intensity, higher = more binding, comparable within an allelic series)"
17,GACTGACC,"8.57 upbm affinity estimate (log intensity, higher = more binding, comparable within an allelic series)"
18,GCACCGCC,"8.24 upbm affinity estimate (log intensity, higher = more binding, comparable within an allelic series)"
19,GCCTCCGC,"8.43 upbm affinity estimate (log intensity, higher = more binding, comparable within an allelic series)"
20,GCGGGTGA,"8.59 upbm affinity estimate (log intensity, higher = more binding, comparable within an allelic series)"

row,Sequence,binding signal
1,GGCGCAGA,"8.52 upbm affinity estimate (log intensity, higher = more binding, comparable within an allelic series)"
2,GCCACTCC,"8.73 upbm affinity estimate (log intensity, higher = more binding, comparable within an allelic series)"
3,ATTAACAA,"9.96 upbm affinity estimate (log intensity, higher = more binding, comparable within an allelic series)"
4,CTCCCGCC,"8.4 upbm affinity estimate (log intensity, higher = more binding, comparable within an allelic series)"
5,GGAACCCC,"8.42 upbm affinity estimate (log intensity, higher = more binding, comparable within an allelic series)"
6,GAGCGCAA,"8.55 upbm affinity estimate (log intensity, higher = more binding, comparable within an allelic series)"
7,CGTCCGAC,"8.56 upbm affinity estimate (log intensity, higher = more binding, comparable within an allelic series)"
8,GTCCGGCA,"8.68 upbm affinity estimate (log intensity, higher = more binding, comparable within an allelic series)"
9,GACATAAA,"9.74 upbm affinity estimate (log intensity, higher = more binding, comparable within an allelic series)"
10,CACGCCTC,"8.36 upbm affinity estimate (log intensity, higher = more binding, comparable within an allelic series)"
11,GCAGCCCC,"8.47 upbm affinity estimate (log intensity, higher = more binding, comparable within an allelic series)"
12,CGTAGGCC,"8.47 upbm affinity estimate (log intensity, higher = more binding, comparable within an allelic series)"
13,AGGTCTGG,"8.53 upbm affinity estimate (log intensity, higher = more binding, comparable within an allelic series)"
14,CCCGCGAG,"8.58 upbm affinity estimate (log intensity, higher = more binding, comparable within an allelic series)"
15,GCCGCAGA,"8.65 upbm affinity estimate (log intensity, higher = more binding, comparable within an allelic series)"
16,CGCCGGGA,"8.5 upbm affinity estimate (log intensity, higher = more binding, comparable within an allelic series)"
17,GGCTCCGA,"8.49 upbm affinity estimate (log intensity, higher = more binding, comparable within an allelic series)"
18,CCCGTCTC,"8.46 upbm affinity estimate (log intensity, higher = more binding, comparable within an allelic series)"
19,ACCGGCCT,"8.37 upbm affinity estimate (log intensity, higher = more binding, comparable within an allelic series)"

# Target: HOXB9 (Homo sapiens, UniProt P17482 171-250)
# Experiment: PBM; 200 nM protein, PBS
# Conditions: dsDNA, one strand shown
# HOXB9 (Homo sapiens, UniProt P17482 171-250), sequence (P17482 171-250): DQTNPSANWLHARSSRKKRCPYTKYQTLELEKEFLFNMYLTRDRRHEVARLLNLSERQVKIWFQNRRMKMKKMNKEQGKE
row,Sequence,binding signal
1,GGTTCGGA,"8.54 upbm affinity estimate (log intensity, higher = more binding, comparable within an allelic series)"
2,GTGGCGGA,"8.58 upbm affinity estimate (log intensity, higher = more binding, comparable within an allelic series)"
3,CCACGCCG,"8.38 upbm affinity estimate (log intensity, higher = more binding, comparable within an allelic series)"
4,GCCGGGCC,"8.42 upbm affinity estimate (log intensity, higher = more binding, comparable within an allelic series)"
5,CCAGACCG,"8.51 upbm affinity estimate (log intensity, higher = more binding, comparable within an allelic series)"
6,CGTGGACC,"8.61 upbm affinity estimate (log intensity, higher = more binding, comparable within an allelic series)"
7,CCCCGGAC,"8.48 upbm affinity estimate (log intensity, higher = more binding, comparable within an allelic series)"
8,CAGATCGG,"8.44 upbm affinity estimate (log intensity, higher = more binding, comparable within an allelic series)"
9,CCCCTCGA,"8.55 upbm affinity estimate (log intensity, higher = more binding, comparable within an allelic series)"
10,ACCGGCCA,"8.55 upbm affinity estimate (log intensity, higher = more binding, comparable within an allelic series)"
11,CCGATCGG,"8.53 upbm affinity estimate (log intensity, higher = more binding, comparable within an allelic series)"
12,ATAAATGA,"11 upbm affinity estimate (log intensity, higher = more binding, comparable within an allelic series)"
13,AGGGCGTG,"8.4 upbm affinity estimate (log intensity, higher = more binding, comparable within an allelic series)"
14,AGACGCGG,"8.58 upbm affinity estimate (log intensity, higher = more binding, comparable within an allelic series)"
15,AGCGCGCC,"8.53 upbm affinity estimate (log intensity, higher = more binding, comparable within an allelic series)"
16,CCTGCGGC,"8.14 upbm affinity estimate (log intensity, higher = more binding, comparable within an allelic series)"
17,GACTGACC,"8.7 upbm affinity estimate (log intensity, higher = more binding, comparable within an allelic series)"
18,GCACCGCC,"8.35 upbm affinity estimate (log intensity, higher = more binding, comparable within an allelic series)"
19,GCCTCCGC,"8.05 upbm affinity estimate (log intensity, higher = more binding, comparable within an allelic series)"

row,Sequence,binding signal
1,GCGGGTGA,"8.45 upbm affinity estimate (log intensity, higher = more binding, comparable within an allelic series)"
2,GGCGCAGA,"8.62 upbm affinity estimate (log intensity, higher = more binding, comparable within an allelic series)"
3,GCCACTCC,"8.79 upbm affinity estimate (log intensity, higher = more binding, comparable within an allelic series)"
4,CTCCCGCC,"8.4 upbm affinity estimate (log intensity, higher = more binding, comparable within an allelic series)"
5,GGAACCCC,"8.48 upbm affinity estimate (log intensity, higher = more binding, comparable within an allelic series)"
6,GAGCGCAA,"8.29 upbm affinity estimate (log intensity, higher = more binding, comparable within an allelic series)"
7,CGTCCGAC,"8.39 upbm affinity estimate (log intensity, higher = more binding, comparable within an allelic series)"
8,GTCCGGCA,"8.51 upbm affinity estimate (log intensity, higher = more binding, comparable within an allelic series)"
9,GACATAAA,"11.7 upbm affinity estimate (log intensity, higher = more binding, comparable within an allelic series)"
10,CACGCCTC,"8.42 upbm affinity estimate (log intensity, higher = more binding, comparable within an allelic series)"
11,GCAGCCCC,"8.43 upbm affinity estimate (log intensity, higher = more binding, comparable within an allelic series)"
12,CGTAGGCC,"8.61 upbm affinity estimate (log intensity, higher = more binding, comparable within an allelic series)"
13,AGGTCTGG,"8.57 upbm affinity estimate (log intensity, higher = more binding, comparable within an allelic series)"
14,CCCGCGAG,"8.45 upbm affinity estimate (log intensity, higher = more binding, comparable within an allelic series)"
15,GCCGCAGA,"8.62 upbm affinity estimate (log intensity, higher = more binding, comparable within an allelic series)"
16,CGCCGGGA,"8.44 upbm affinity estimate (log intensity, higher = more binding, comparable within an allelic series)"
17,GGCTCCGA,"8.4 upbm affinity estimate (log intensity, higher = more binding, comparable within an allelic series)"
18,CCCGTCTC,"8.32 upbm affinity estimate (log intensity, higher = more binding, comparable within an allelic series)"
19,ACCGGCCT,"8.52 upbm affinity estimate (log intensity, higher = more binding, comparable within an allelic series)"

# Target: HOXB9 (Homo sapiens, UniProt P17482 171-250, R186Q)
# Experiment: PBM; 200 nM protein, PBS
# Conditions: dsDNA, one strand shown
# HOXB9 (Homo sapiens, UniProt P17482 171-250, R186Q), sequence (P17482 171-250 R186Q): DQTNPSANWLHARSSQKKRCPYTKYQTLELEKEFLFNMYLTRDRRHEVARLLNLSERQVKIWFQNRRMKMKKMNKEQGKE
row,Sequence,binding signal
1,GGTTCGGA,"8.53 upbm affinity estimate (log intensity, higher = more binding, comparable within an allelic series)"
2,GTGGCGGA,"8.61 upbm affinity estimate (log intensity, higher = more binding, comparable within an allelic series)"
3,CCACGCCG,"8.41 upbm affinity estimate (log intensity, higher = more binding, comparable within an allelic series)"
4,GCCGGGCC,"8.41 upbm affinity estimate (log intensity, higher = more binding, comparable within an allelic series)"
5,CCAGACCG,"8.43 upbm affinity estimate (log intensity, higher = more binding, comparable within an allelic series)"
6,CGTGGACC,"8.63 upbm affinity estimate (log intensity, higher = more binding, comparable within an allelic series)"
7,CCCCGGAC,"8.49 upbm affinity estimate (log intensity, higher = more binding, comparable within an allelic series)"
8,CAGATCGG,"8.55 upbm affinity estimate (log intensity, higher = more binding, comparable within an allelic series)"
9,CCCCTCGA,"8.57 upbm affinity estimate (log intensity, higher = more binding, comparable within an allelic series)"
10,ACCGGCCA,"8.63 upbm affinity estimate (log intensity, higher = more binding, comparable within an allelic series)"
11,CCGATCGG,"8.57 upbm affinity estimate (log intensity, higher = more binding, comparable within an allelic series)"
12,ATAAATGA,"10.8 upbm affinity estimate (log intensity, higher = more binding, comparable within an allelic series)"
13,AGGGCGTG,"8.53 upbm affinity estimate (log intensity, higher = more binding, comparable within an allelic series)"
14,AGACGCGG,"8.55 upbm affinity estimate (log intensity, higher = more binding, comparable within an allelic series)"
15,AGCGCGCC,"8.54 upbm affinity estimate (log intensity, higher = more binding, comparable within an allelic series)"
16,CCTGCGGC,"8.19 upbm affinity estimate (log intensity, higher = more binding, comparable within an allelic series)"
17,GACTGACC,"8.7 upbm affinity estimate (log intensity, higher = more binding, comparable within an allelic series)"
18,GCACCGCC,"8.25 upbm affinity estimate (log intensity, higher = more binding, comparable within an allelic series)"
19,GCCTCCGC,"8.16 upbm affinity estimate (log intensity, higher = more binding, comparable within an allelic series)"

row,Sequence,binding signal
1,GCGGGTGA,"8.62 upbm affinity estimate (log intensity, higher = more binding, comparable within an allelic series)"
2,GGCGCAGA,"8.63 upbm affinity estimate (log intensity, higher = more binding, comparable within an allelic series)"
3,GCCACTCC,"8.8 upbm affinity estimate (log intensity, higher = more binding, comparable within an allelic series)"
4,CTCCCGCC,"8.4 upbm affinity estimate (log intensity, higher = more binding, comparable within an allelic series)"
5,GGAACCCC,"8.46 upbm affinity estimate (log intensity, higher = more binding, comparable within an allelic series)"
6,GAGCGCAA,"8.48 upbm affinity estimate (log intensity, higher = more binding, comparable within an allelic series)"
7,CGTCCGAC,"8.45 upbm affinity estimate (log intensity, higher = more binding, comparable within an allelic series)"
8,GTCCGGCA,"8.52 upbm affinity estimate (log intensity, higher = more binding, comparable within an allelic series)"
9,GACATAAA,"11.3 upbm affinity estimate (log intensity, higher = more binding, comparable within an allelic series)"
10,CACGCCTC,"8.39 upbm affinity estimate (log intensity, higher = more binding, comparable within an allelic series)"
11,GCAGCCCC,"8.5 upbm affinity estimate (log intensity, higher = more binding, comparable within an allelic series)"
12,CGTAGGCC,"8.63 upbm affinity estimate (log intensity, higher = more binding, comparable within an allelic series)"
13,AGGTCTGG,"8.64 upbm affinity estimate (log intensity, higher = more binding, comparable within an allelic series)"
14,CCCGCGAG,"8.39 upbm affinity estimate (log intensity, higher = more binding, comparable within an allelic series)"
15,GCCGCAGA,"8.62 upbm affinity estimate (log intensity, higher = more binding, comparable within an allelic series)"
16,CGCCGGGA,"8.47 upbm affinity estimate (log intensity, higher = more binding, comparable within an allelic series)"
17,GGCTCCGA,"8.41 upbm affinity estimate (log intensity, higher = more binding, comparable within an allelic series)"
18,CCCGTCTC,"8.4 upbm affinity estimate (log intensity, higher = more binding, comparable within an allelic series)"
19,ACCGGCCT,"8.47 upbm affinity estimate (log intensity, higher = more binding, comparable within an allelic series)"

# Target: NKX3-2 (Homo sapiens, UniProt P78367 192-278, P234S)
# Experiment: PBM; 200 nM protein, PBS
# Conditions: dsDNA, one strand shown
# NKX3-2 (Homo sapiens, UniProt P78367 192-278, P234S), sequence (P78367 192-278 P234S): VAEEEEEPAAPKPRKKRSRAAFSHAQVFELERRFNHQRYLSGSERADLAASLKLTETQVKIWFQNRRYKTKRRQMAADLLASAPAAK
row,Sequence,binding signal
1,GCAGCCCC,"10.7 upbm affinity estimate (log intensity, higher = more binding, comparable within an allelic series)"
2,CGCCGGGA,"10.5 upbm affinity estimate (log intensity, higher = more binding, comparable within an allelic series)"
3,ACCGGCCT,"10.6 upbm affinity estimate (log intensity, higher = more binding, comparable within an allelic series)"

# Target: NKX3-2 (Homo sapiens, UniProt P78367 192-278)
# Experiment: PBM; 200 nM protein, PBS
# Conditions: dsDNA, one strand shown
# NKX3-2 (Homo sapiens, UniProt P78367 192-278), sequence (P78367 192-278): as the sequence (P78367 192-278 P234S) above, with S43P counted along it
row,Sequence,binding signal
1,GCAGCCCC,"10.7 upbm affinity estimate (log intensity, higher = more binding, comparable within an allelic series)"
2,CGCCGGGA,"10.5 upbm affinity estimate (log intensity, higher = more binding, comparable within an allelic series)"
3,ACCGGCCT,"10.5 upbm affinity estimate (log intensity, higher = more binding, comparable within an allelic series)"
